From PubChem BioAssay come the findings set out here.

Assay [1] is described as follows: HepG2 liver cancer cell viability effects, profiling panel, resazurin fluorescence, 24 h, PK04 Diversity Set (AID 1172). Further: test concentration not given here. As to conditions: higher = more signal. In general terms: Resazurin is reduced to fluorescent resorufin, in cell work by metabolically active cells.
Assay [2] is described as follows: basal S. cerevisiae growth modulation, no modifier, primary screen, OD600, strain BY4716, 24 h, basal condition (AID 1173). The note with it: OD600, 24 h, higher = more signal, called active from +8 up or from −8 down.
Assay [3] can be described thus: MM1S myeloma cell viability, profiling panel, resazurin fluorescence, basal, 24 h, PK04 Diversity Set (AID 1174).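 Further: MM1S multiple myeloma cell line; test concentration not given here.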 The note with it: higher = more signal, called active from +8 up or from −8 down.
Assay [4] concerns the target Dihydroorotate dehydrogenase (quinone), mitochondrial (Plasmodium falciparum (isolate 3D7)) (UniProt Q08210). Put plainly: PfDHODH enzyme inhibitors, primary screen, biochemical, C-terminal His tag, absorbance 600 nm (AID 1175).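 Further: recombinant parasite enzyme with a five histidine tag at its C terminus; test concentration not given here.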 As to conditions: DCIP absorbance 600 nm, higher = more signal, called active from +8 up or from −8 down.
The nature of assay [5]: P. aeruginosa biofilm formation inhibitors, primary screen, strain PAO1, LB-PBS medium, absorbance 600 nm (AID 1176). Further: test concentration not given here. As to conditions: P. aeruginosa PAO1 growth/biofilm, A600, 12 h; higher = more signal.
Assay [6] can be described thus: S. cerevisiae RM11-1a growth modifiers, primary screen, strain RM11-1a, OD600, basal, 24 h (AID 1177).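 Further: cultures grown under basal conditions with no added stressor; test concentration not given here.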 As to conditions: OD600, 24 h, higher = more signal, called active from +8 up or from −8 down.
The nature of assay [7]: E. coli acrAB mutant growth effects, primary screen, E. coli filamentation inducers, strain DRC39, OD650, 24 h (AID 1178).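 Further: growth measured as culture turbidity by optical density at 650 nm; test concentration not given here.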 The note with it: higher = more signal, called active from +8 up or from −8 down.
Assay [8] can be described thus: E. coli acrAB mutant growth effects, primary screen, E. coli filamentation inducers, strain DRC39, OD650, 48 h (AID 1179).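 Further: screen aims at cell division blockers that make cells filament.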 The note with it: E. coli DRC39 delta-acrAB growth, higher = more signal, called active from +8 up or from −8 down.
Assay [9] is described as follows: RPMI8226 myeloma cell viability, profiling panel, resazurin fluorescence, basal, 24 h, PK04 Diversity Set (AID 1180).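 Further: RPMI8826 multiple myeloma cell line at 5000 cells per well; test concentration not given here.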 As to conditions: higher = more signal.
The target in assay [10] is E3 ubiquitin-protein ligase XIAP (Homo sapiens) (UniProt P98170). Put plainly: XIAP binders, primary screen, biophysical, small-molecule microarray, fluorescence 635 nm (AID 1181).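 Further: score merges 667 nm emission and signal to noise over triplicate slides.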 The note with it: small-molecule microarray binding, higher = more signal.

Molecules are shown by their SMILES. The source made the active and inactive calls. Unless noted, how the calls were made is not given here.

Dihydroorotate dehydrogenase (quinone), mitochondrial (Plasmodium falciparum (isolate 3D7)), sequence (Q08210 whole entry, looked up): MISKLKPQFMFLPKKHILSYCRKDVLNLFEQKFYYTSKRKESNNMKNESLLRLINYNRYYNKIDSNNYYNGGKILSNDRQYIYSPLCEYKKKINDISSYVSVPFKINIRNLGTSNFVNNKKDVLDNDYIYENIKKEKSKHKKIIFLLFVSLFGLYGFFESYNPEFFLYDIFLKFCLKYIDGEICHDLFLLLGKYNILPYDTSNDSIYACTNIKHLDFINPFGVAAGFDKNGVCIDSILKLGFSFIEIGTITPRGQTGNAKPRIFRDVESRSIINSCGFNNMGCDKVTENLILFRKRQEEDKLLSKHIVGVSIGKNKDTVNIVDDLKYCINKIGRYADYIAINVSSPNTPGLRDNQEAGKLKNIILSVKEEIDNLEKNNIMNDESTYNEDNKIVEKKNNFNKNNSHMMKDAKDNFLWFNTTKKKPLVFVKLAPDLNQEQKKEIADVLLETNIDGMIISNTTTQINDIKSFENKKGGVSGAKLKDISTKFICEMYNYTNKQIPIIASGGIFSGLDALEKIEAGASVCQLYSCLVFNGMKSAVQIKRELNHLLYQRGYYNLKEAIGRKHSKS
E3 ubiquitin-protein ligase XIAP (Homo sapiens), sequence (P98170 whole entry, looked up): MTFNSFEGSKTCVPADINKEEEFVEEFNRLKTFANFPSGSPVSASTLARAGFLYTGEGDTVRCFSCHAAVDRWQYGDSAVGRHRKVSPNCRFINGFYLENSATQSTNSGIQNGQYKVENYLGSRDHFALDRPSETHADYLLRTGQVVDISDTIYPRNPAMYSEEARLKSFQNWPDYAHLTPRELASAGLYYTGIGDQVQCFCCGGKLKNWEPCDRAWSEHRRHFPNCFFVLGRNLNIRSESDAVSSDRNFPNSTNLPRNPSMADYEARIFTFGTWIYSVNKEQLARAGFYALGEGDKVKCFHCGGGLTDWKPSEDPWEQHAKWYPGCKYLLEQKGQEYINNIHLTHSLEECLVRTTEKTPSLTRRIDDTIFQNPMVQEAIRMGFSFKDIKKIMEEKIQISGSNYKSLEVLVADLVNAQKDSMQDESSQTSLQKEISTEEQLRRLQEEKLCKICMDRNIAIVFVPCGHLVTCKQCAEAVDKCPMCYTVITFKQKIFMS

`COc1ccc(C#Cc2ccc3c(c2)[C@]2(C(=O)N3)[C@H](c3ccccc3OCCO)N3[C@H](c4ccccc4)[C@H](c4ccccc4)OC(=O)[C@H]3[C@@H]2C(=O)NC[C@H](O)c2ccccc2)cc1`: the z-score in [1] was 0.328; in [2], 2.05 (inactive); in assay [3] it was -2.59 (inactive); in [5], 1.08 (inactive); in assay [6], 2.25 (inactive); in assay [7], 0.158 (inactive). Further, the z-score in assay [8] was -0.438 (inactive); in [9] it was -3.95. Moreover, the composite z-score was -17.2 (active) in assay [4] and 0.0655 in assay [10].

With `COCCOC(=O)N1C(=O)[C@@]2(c3cc(C#CC4(O)CCCCCC4)ccc31)[C@H](C(N)=O)[C@H]1C(=O)O[C@H](c3ccccc3)[C@H](c3ccccc3)N1[C@@H]2c1ccc(OCCO)cc1`, the z-score was -0.905 in [1]; 0.842 (inactive) in assay [2]; -3.72 (inactive) in assay [3]; 2.53 (inactive) in [5]; 2.58 (inactive) in [6]; 0.141 (inactive) in [7]. Further, the z-score in [8] is 0.282 (inactive); in [9] it was -3.3. Moreover, the results for the composite z-score in assay [4] and in assay [10] were 0.42 (inactive) and 0.128, respectively.

`CC(C)(C)OC(=O)CC[C@]1(C(=O)N2CCOCC2)COC(c2ccc(OCCCO)cc2)=N1`: the z-score in assay [1] is 0.329; in assay [2] it was -0.444 (inactive); in [3], 0.475 (inactive); in [5], 0.149 (inactive); in assay [6] it was 0.568 (inactive); in assay [7] it was 1.21 (inactive). Further, the z-score in assay [8] is 1.37 (inactive); in [9] it was 0.227. For the same molecule, the values for the composite z-score in [4] and in assay [10] were -0.0274 (inactive) and 0.0996, respectively.

For `C[C@@]1([C@@H](NS(=O)(=O)c2cccc3cccnc23)c2ccc(-c3ccccc3)cc2)C[C@H]1C1CCCCC1`, the z-score in assay [1] was -0.901; in assay [2] it was 0.944 (inactive); in [3] it was -2.58 (inactive); in [5], -0.0982 (inactive); in [6], 0.368 (inactive); in [7], -0.893 (inactive). In addition, the values for the z-score in assay [8] and in [9] were -0.882 (inactive) and -0.678, respectively. In addition, the values for the composite z-score in assay [4] and in assay [10] were -0.554 (inactive) and 0.553, respectively.

In the case of `CC(C)c1ccc(NN2C(C(O)C3=C[C@H]4C[C@@H](C3)C4(C)C)C=CC3C(=O)N(c4ccccc4)C(=O)C32)cc1` (stereo not given in full), the z-score in assay [1] was -1.11; in assay [2], -1.8 (inactive); in [3], 0.32 (inactive); in [5], 0.863 (inactive); in assay [6], 0.786 (inactive); in [7] it was -0.326 (inactive). For the same molecule, the z-score in [8] is -0.629 (inactive); in assay [9], 0.319. Besides, the results for the composite z-score in assay [4] and in assay [10] were 0.0752 (inactive) and 0.339, respectively.

Regarding `COC(=O)[C@@]1(Cc2ccc(F)cc2)[C@H]2c3cc(C(=O)N(C)C)n(CCF)c3C[C@H]2CN1C(=O)c1ccccc1`, the z-score in [1] is 0.0085; in assay [2], 0.0276 (inactive); in [3], -0.182 (inactive); in assay [5], 0.7 (inactive); in assay [6], -0.5 (inactive); in assay [7], 0.783 (inactive). Also, the results for the z-score in assay [8] and in assay [9] were 0.459 (inactive) and 0.034, respectively. Further, the results for the composite z-score in [4] and in assay [10] were -0.54 (inactive) and 0.179, respectively.

Consider `COc1ccc(CCNC(=O)[C@@H]2c3ccccc3C(=O)N(Cc3cc(F)cc(C(F)(F)F)c3)[C@H]2c2ccc(CO)cc2)cc1`, for which the z-score in assay [1] was -0.162; in [2] it was -0.314 (inactive); in assay [3] it was 0.821 (inactive); in assay [5], -0.121 (inactive); in assay [6] it was -0.209 (inactive); in assay [7] it was 0.746 (inactive). The z-score is 0.387 (inactive) in assay [8] and 1.16 in [9]. For the same molecule, the composite z-score was -0.179 (inactive) in assay [4] and -0.0835 in assay [10].

With `O=C/C=C/c1ccc(-c2ccccc2)cc1`, the z-score is -0.0736 in [1]; -18.6 (active) in [2]; -1.08 (inactive) in [3]; -0.944 (inactive) in assay [5]; -21.6 (active) in assay [6]; 1.29 (inactive) in assay [7]. For the same molecule, the z-score in assay [8] was 0.917 (inactive); in assay [9], -5.15. Moreover, the composite z-score in assay [4] is -2.53 (inactive); in [10] it was 0.0097.

In the case of `CCCN1C(=O)[C@@]2(c3ccc([N+](=O)[O-])cc3)CC(=O)N(C3CCCCC3)[C@@H]2c2ccc(CO)cc21`, the z-score in assay [1] was -0.225; in assay [2], 1.88 (inactive); in assay [3], -0.674 (inactive); in [5] it was 0.944 (inactive); in assay [6] it was 1.89 (inactive); in assay [7], 0.197 (inactive). In addition, the z-score in assay [8] was -1.27 (inactive); in assay [9], -0.606. Moreover, the composite z-score was -24.3 (active) in [4] and -0.0773 in assay [10].

In the case of `COc1cc(Cc2cc3c(c(-c4ccccc4)n2)[Si](C(C)C)(C(C)C)OC3)cc(OC)c1OC`, the z-score in assay [1] is 0.233; in [2] it was 0.299 (inactive); in assay [3], 1.03 (inactive); in assay [5], -0.133 (inactive); in assay [6] it was -0.776 (inactive); in assay [7] it was 1.13 (inactive). In addition, the z-score is 0.405 (inactive) in assay [8] and 0.542 in [9]. The figures for the composite z-score in assay [4] and in [10] were 0.021 (inactive) and -0.305, respectively.

For `COC(=O)[C@@]1(Cc2ccc(OC)cc2)[C@H]2c3cc(C(=O)N(C)C)n(Cc4c(CO)[nH]cc(C)c4=O)c3C[C@H]2CN1C(=O)c1ccccc1`, the z-score in assay [1] is -0.548; in assay [2], -0.0117 (inactive); in assay [3] it was -1.06 (inactive); in assay [5], 0.371 (inactive); in [6], -0.463 (inactive); in assay [7], -0.897 (inactive). Further, the figures for the z-score in assay [8] and in assay [9] were -0.542 (inactive) and -0.717, respectively. Besides, the composite z-score in [4] is -0.501 (inactive); in assay [10] it was -0.127.

As to `O=C1O[C@H](c2ccccc2)[C@H](c2ccccc2)N2[C@H]1[C@@H](C(=O)N1CCCCCCC1)[C@]1(C(=O)Nc3ccc(C#CCCO)cc31)[C@H]2c1ccc(O)cc1`, the z-score is 0.546 in assay [1]; 0.206 (inactive) in assay [2]; 1.33 (inactive) in assay [3]; 0.93 (inactive) in [5]; 0.66 (inactive) in [6]; 0.783 (inactive) in assay [7]. The z-score in assay [8] was 0.721 (inactive); in assay [9], 0.838. Further, the composite z-score in assay [4] is -0.328 (inactive); in assay [10] it was 2.21.

Consider `COC(=O)c1ccc(OC)c(/C=C\CC(OC(=O)c2ccncc2)c2ccccc2)c1` (stereo not given), for which the z-score in assay [1] is 0.887; in assay [2] it was -2.06 (inactive); in assay [3], 0.514 (inactive); in assay [5] it was 0.792 (inactive); in [6], -2.69 (inactive); in assay [7], 2.57 (inactive). Besides, the z-score in [8] is 1.49 (inactive); in assay [9], 0.525. For the same molecule, the figures for the composite z-score in [4] and in assay [10] were -6.33 (inactive) and 0.0774, respectively.
